Rows were chosen to be rich in hits. Some 1.7% of all compounds tested hit in one or more screens of this group.
IkB sig inh: IkB Signaling; AID 445, 2006; ABC-DLBCL IkBa-CBG/CBR dual luciferase ratio, 4 h; response scale: scaled: untreated 0%, proteasome inhibitor 100%; Potency, µM (highest dose often 57.1 µM), inactives show at the top dose IkBa stabilization activation; 110,000 tested, 0.04% active; active means well fitted curve in the direction sought with a large enough effect in the signal ratio, not every such curve was filed as active; inconclusive means small, poorly fitted or top-dose-only effect, or a change in a side signal; the % refers to the signal ratio;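 further: the direction sought is a rising ratio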
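Curves were fitted separately to fusion (green), unfused (red) and ratio luminescence, then classed by r2, magnitude and activity. Cells: OCI-Ly3, 4 h compound plus doxycycline at 37C; 10 uM MG-132 defined full response.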
Peg3 imprint: qHTS Assay for Compounds that Induce Erasure of Genomic Imprints; mouse ES Peg3-LacZ reporter, beta-gal luminescence, 40 h; Potency, µM (series often up to 60.7 µM), inactives show top-dose activity change, positive = activation, actives largely listed as activators; 110,000 tested, 0.02% active
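Readout: BetaGlo luminescence (5 min, room temp) for LacZ from the normally silent maternal Peg3 allele in female Peg3LacZ-Neo ES cells. Cells 300/well, 40 h, 37C, 5% CO2. Data normalized per plate to negative controls.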
p53ts 39C tox: qHTS Screen for Compounds that Selectively Target Cancer Cells with p53 Mutations: Cytotoxicity of p53ts Cells at the Nonpermissive Temperature; H1299-p53A138V viability at 39C, ATP luminescence, 24 h; Potency, µM (titrated, usually from 46.1 µM), without a hit: at the highest dose activity change, negative = cell killing, usual class: cytotoxic; 130,000 tested, 1.5% active; further: on the % scale 0 is the no-effect control and ±100 the full control effect; nearly all actives have a fitted effect of over 55% in size
p53ts 32C kill: qHTS Screen for Compounds that Selectively Target Cancer Cells with p53 Mutations: Cytotoxicity of p53ts Cells at the Permissive Temperature; H1299-p53A138V at 32C, ATP luminescence viability, 24 h; Potency, µM (highest dose often 46.1 µM), for inactives: top-dose activity change, negative = cytotoxicity, usual class: cytotoxic; 130,000 tested, 0.93% active;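 further: 0% = DMSO and -100% = full killing by reference compound; nearly all actives have a fitted effect of over 55% in size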
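H1299-p53 A138V cells (temperature-sensitive p53) exposed 24 h to up to 46 uM compound at 32C, where p53 is wild-type in conformation. Viability read as ATP luminescence and normalised to DMSO and 100 uM tamoxifen. AC50 fitted with the Hill equation.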
* hit, by the source's call; [ ] = another dose, or the depositor's remark. Unless noted, the call rests on the fitted dose curve; in most records, active means well fitted curve in the direction sought with a large enough effect; inconclusive means small, poorly fitted or top-dose-only effect, or another doubt; inactive means no such curve, though single readings can be large; an effect the other way counts as inactive or inconclusive. Potency means the concentration at half of the fitted maximal effect.

Results for O=C(Nc1ccc(F)cc1)c1ncn(-c2ccccc2)n1 ?
IkB sig inh: inconclusive; Peg3 imprint: -32%[10.9 µM]; p53ts 39C tox: 16µM*; p53ts 32C kill: inconclusive

Results for FC(F)(F)c1cc(CO[C@H]2CCCN[C@H]2c2ccccc2)cc(C(F)(F)F)c1 ?
IkB sig inh: inconclusive; Peg3 imprint: -31%; p53ts 39C tox: 13µM*; p53ts 32C kill: inconclusive

Results for COc1ccc(N2CCN(C(=O)C(C)n3nc(C)c4sc5ccccc5c4c3=O)CC2)cc1 (centres undefined) ?
IkB sig inh: -5%; Peg3 imprint: -31%[10.9 µM]; p53ts 39C tox: 10µM*; p53ts 32C kill: 10µM*

How did OCCN1CCN(CCC=C2c3ccccc3Sc3ccc(Cl)cc32)CC1 do in these assays?
IkB sig inh: 1%[25.6 µM]; Peg3 imprint: 4%[16.8 µM]; p53ts 39C tox: -10%[20.6 µM]; p53ts 32C kill: -7%[20.6 µM]

Results for COc1cccc2sc(Nc3nnc(-c4cccs4)o3)nc12 ?
IkB sig inh: inconclusive; Peg3 imprint: -92%; p53ts 39C tox: 13µM*; p53ts 32C kill: inconclusive

Results for CCN(CCN(C)C)C(=O)C1CCN(S(=O)(=O)c2c(C)noc2/C=C/c2ccccc2F)CC1 ?
IkB sig inh: -2%; Peg3 imprint: 6%[10.9 µM]; p53ts 39C tox: 13µM*; p53ts 32C kill: -21%

What do the screens show for `CC[C@H]1C2=C3C(CC[C@H]4C(OCc5ccc(F)cc5C(F)(F)F)OC[C@](C)([C@@H]34)N(C(=O)OC(C)(C)C)C2)C2COC(=O)OCC21` (some centres undefined)?
Peg3 imprint: -13%; p53ts 39C tox: -8%; p53ts 32C kill: 8%

Results for CC1CCCCN1C(=O)CSc1c2c(nc3cc(Cl)ccc13)CCCC2 (centres undefined) ?
IkB sig inh: inconclusive; Peg3 imprint: -16%[10.9 µM]; p53ts 39C tox: 13µM*; p53ts 32C kill: -13%

Results for Cc1cccc(C(=O)N2c3ncnn3C3(CCCCC3)[C@@H]3CCCC[C@@H]32)c1 ?
IkB sig inh: -1%; Peg3 imprint: -9%[10.9 µM]; p53ts 39C tox: 13µM*; p53ts 32C kill: -4%

Results for COc1ccc(-n2cc(-c3ccc4c(c3)OCO4)n(CC(=O)Nc3cc(Cl)ccc3C)c2=O)cc1 ?
IkB sig inh: inconclusive; Peg3 imprint: -12%[10.9 µM]; p53ts 39C tox: 10µM*; p53ts 32C kill: 10µM*

Results for CCC(=O)Nc1ccc(NC(=O)c2ccco2)cc1 ?
IkB sig inh: 3%; Peg3 imprint: -34%; p53ts 39C tox: 10µM*; p53ts 32C kill: 13µM*

How did O=C(Nc1nc2ccc(F)cc2s1)c1nc(S(=O)(=O)Cc2ccccc2F)ncc1Cl do in these assays?
IkB sig inh: -3%; Peg3 imprint: -67%[10.9 µM]; p53ts 39C tox: 5µM*; p53ts 32C kill: 10µM*

Results for OC[C@@H]1O[C@@H](n2cnc3c(NCc4ccco4)ncnc32)[C@H](O)[C@H]1O ?
IkB sig inh: 3%[11.4 µM]

What do the screens show for `O=S(=O)(Nc1cccc(-c2ccc(N3CCCCCC3)nn2)c1)c1ccccc1`?
IkB sig inh: -1%; Peg3 imprint: -8%[10.9 µM]; p53ts 39C tox: inconclusive; p53ts 32C kill: inconclusive

How did COCCCNC(=O)CSc1nc(-c2cccc(F)c2)[nH]c1-c1ccccc1 do in these assays?
IkB sig inh: 5%; Peg3 imprint: -6%[10.9 µM]; p53ts 39C tox: 2%; p53ts 32C kill: 15%

What do the screens show for `CC(=O)c1cccc(NS(=O)(=O)c2ccc(N/C=C/C(=O)c3ccc(F)cc3)cc2)c1`?
p53ts 39C tox: -19%

How did CCOc1ccccc1/C=C/c1onc(C)c1S(=O)(=O)N1CCC(C(=O)N(CC)CC)CC1 do in these assays?
IkB sig inh: 1%; Peg3 imprint: -8%[10.9 µM]; p53ts 39C tox: -8%; p53ts 32C kill: 13%

What do the screens show for `CCOc1ccc(-c2cc3c(=O)n(Cc4nc(-c5cccc(OC)c5OC)oc4C)ccn3n2)cc1Cl`?
IkB sig inh: 0%; Peg3 imprint: 11%[10.9 µM]; p53ts 39C tox: 3%; p53ts 32C kill: 17%

What do the screens show for `CC(=O)c1cccc(NC(=O)c2noc3c2CC(C)CC3)c1` (centres undefined)?
IkB sig inh: -2%; Peg3 imprint: -19%[10.9 µM]; p53ts 39C tox: 18%; p53ts 32C kill: -4%

How did O=C(Nc1nsc(-c2ccccc2)n1)c1cccs1 do in these assays?
IkB sig inh: inconclusive; Peg3 imprint: -76%; p53ts 39C tox: 5µM*; p53ts 32C kill: 4µM*

Results for Cc1ccc(-c2cn3nc(N4CCC(C(=O)Nc5ccccc5C)CC4)sc3n2)cc1 ?
p53ts 32C kill: 2%

Results for O=C(CC1(O)C(=O)N(CCc2ccccc2)c2ccc(Br)cc21)c1ccccc1 (centres undefined) ?
IkB sig inh: inconclusive; Peg3 imprint: -14%[10.9 µM]; p53ts 39C tox: inconclusive; p53ts 32C kill: -29%

How did CC(C)(C)c1ccc(-c2nc(SCCOc3ccc(Cl)cc3)n3[nH]c(=O)cc3n2)cc1 do in these assays?
IkB sig inh: 16%; Peg3 imprint: 4%[10.9 µM]; p53ts 39C tox: inconclusive; p53ts 32C kill: inconclusive

How did Cc1ccc(C2c3c(-c4ccccc4O)n[nH]c3C(=O)N2CCCO)cc1 (centres undefined) do in these assays?
IkB sig inh: inconclusive; Peg3 imprint: -10%[10.9 µM]; p53ts 39C tox: 1%; p53ts 32C kill: 19%

How did COc1ccc(-c2ccc(CNCCCSc3nnnn3C)o2)cc1Cl do in these assays?
IkB sig inh: 0%; Peg3 imprint: -14%[10.9 µM]; p53ts 39C tox: 11%; p53ts 32C kill: -14%

How did CC(C)[C@H](Nc1ncnc2nc[nH]c12)C(=O)O do in these assays?
IkB sig inh: -1%[11.4 µM]; Peg3 imprint: inconclusive; p53ts 39C tox: -1%[9.22 µM]; p53ts 32C kill: -11%[9.22 µM]

What do the screens show for `Nc1nnc(C(=O)c2ccccc2N)s1`?
IkB sig inh: 4%; Peg3 imprint: -3%; p53ts 39C tox: inconclusive; p53ts 32C kill: 16µM*

What do the screens show for `O=S(=O)(c1ccc2c(c1)OCCO2)N1CCN(c2nc3ccccc3s2)CC1`?
IkB sig inh: 4%; Peg3 imprint: -6%; p53ts 39C tox: -11%; p53ts 32C kill: -8%

Results for Cc1ccc(S(=O)(=O)NCC(c2ccco2)N2CCN(c3ccccc3F)CC2)cc1 (centres undefined) ?
IkB sig inh: 0%; Peg3 imprint: -8%[10.9 µM]; p53ts 39C tox: -1%; p53ts 32C kill: 15%

How did Cc1ccc(C(C)C)c(OCC(=O)Nc2ccc(O)c(-c3nc4cc(Cl)ccc4o3)c2)c1 do in these assays?
IkB sig inh: -1%; Peg3 imprint: -12%[10.9 µM]; p53ts 39C tox: 5%; p53ts 32C kill: 2%

How did COc1cccc(-c2cc(NCc3ccccc3)ncn2)c1 do in these assays?
IkB sig inh: 1%[11.4 µM]; Peg3 imprint: -10%; p53ts 39C tox: inconclusive; p53ts 32C kill: inconclusive

How did COc1cc(C)cc2oc(=O)c(CC(=O)NCc3cccc(Cl)c3)c(C)c12 do in these assays?
IkB sig inh: -1%; Peg3 imprint: -4%[10.9 µM]; p53ts 39C tox: -18%; p53ts 32C kill: 0%

Screening data as filed in PubChem.
